# Records with an inconclusive call do not appear. Where a call stands in place of a potency, no number is given. A number with no mark means an inactive call. The source made the active and inactive calls. The call rests on the fitted dose curve; in most records, active means well fitted curve in the direction sought with a large enough effect in the repeat runs; inconclusive means weak or mixed curves; inactive means no such curve, though single readings can be large; an effect the other way counts as inactive or inconclusive.
# Key:
# [1] = qHTS RealTime-Glo MT Cell Viability Assay in HepG2 cells - 8 hour (AID 1224873); further: nearly all actives have a fitted effect of over 55% in size
# Summary of the method: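 HepG2 cells mixed with RealTime-Glo MT reagents (NanoLuc plus cell-permeant prosubstrate) were seeded at 600 cells/well, incubated 5 h at 37 C/5% CO2, then pinned with compounds in DMSO; nonlytic luminescence tracked viability during 40 h treatment.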
# [2] = qHTS RealTime-Glo MT Cell Viability Assay in HEK293 cells - 40 hour (AID 1224874); details: RealTime-Glo luminescence; max response: stronger effect = lower value; further: nearly all actives have a fitted effect of over 50% in size
# Summary of the method: (§1)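 Measured as luminescence from the same continuously cultured HEK293 wells at successive time points (0, 8, 16, 24, 32, 40 h) after compound addition. Reagent present from seeding; dosing at 5 h; incubation 37 C.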
# [3] = A CellTox Green Cytotoxicity Assay to monitor cytotoxicity in HEK293 cells - 24 hour (AID 1224875); further: nearly all actives have a fitted effect of over 45% in size; further: potency means the concentration at half of the fitted maximal effect; on activity change: series mostly up to about 77 µM
# Summary of the method: (§2)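 Homogeneous no-lysis format: HEK293 cell suspension mixed with CellTox Green reagent, seeded, incubated 5 h at 37 C/5% CO2, then dosed by pintool with compound in DMSO.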
# [4] = A CellTox Green Cytotoxicity Assay to monitor cytotoxicity in HepG2 cells - 16 hour (AID 1224876); further: nearly all actives have a fitted effect of over 45% in size; further: potency means the concentration at half of the fitted maximal effect
# Summary of the method: (§3)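 Fluorescent DNA-binding dye, 600 HepG2 cells/well, 5 h preincubation then compound in DMSO; same plates read at 0–40 h, 37 C.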
# [5] = qHTS RealTime-Glo MT Cell Viability Assay in HepG2 cells - 32 hour (AID 1224877); further: nearly all actives have a fitted effect of over 55% in size
# Summary of the method: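 Viability was tracked continuously by NanoLuc luminescence from prosubstrate reduced by living HepG2 cells, at successive time points over 40 h of compound exposure. Cells with reagent were preincubated 5 h at 37 °C before compound addition.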
# [6] = A CellTox Green Cytotoxicity Assay to monitor cytotoxicity in HepG2 cells - 24 hour (AID 1224878); further: nearly all actives have a fitted effect of over 45% in size; further: potency means the concentration at half of the fitted maximal effect
# Summary of the method: as §3
# [7] = A CellTox Green Cytotoxicity Assay to monitor cytotoxicity in HepG2 cells - 40 hour (AID 1224879); further: nearly all actives have a fitted effect of over 40% in size; further: potency means the concentration at half of the fitted maximal effect
# Summary of the method: as §3
# [8] = qHTS RealTime-Glo MT Cell Viability Assay in HEK293 cells - 0 hour (AID 1224880); further: top concentration of the series differs between compounds; nearly all actives have a fitted effect of over 45% in size
# Summary of the method: as §1
# [9] = A CellTox Green Cytotoxicity Assay to monitor cytotoxicity in HEK293 cells - 32 hour (AID 1224881); further: nearly all actives have a fitted effect of over 40% in size; further: potency means the concentration at half of the fitted maximal effect
# Summary of the method: as §2
# [10] = qHTS RealTime-Glo MT Cell Viability Assay in HEK293 cells - 16 hour (AID 1224872); further: top concentration of the series differs between compounds; nearly all actives have a fitted effect of over 50% in size
# Summary of the method: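 Viability tracked continuously by luminescence as live cells reduce a prosubstrate for NanoLuc; HEK293 cells preincubated 5 h, compound-treated at 37 C, and read at 0, 8, 16, 24, 32 and 40 h.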
smiles,measurement,setting,value
COc1ccccc1N1CCN(CCCNc2cc(=O)n(C)c(=O)n2C)CC1,outcome,[1],inactive
same,max response,[2],-21.2%
same,Potency,[3],inactive
same,Potency,[4],inactive
same,Potency,[5],inactive
same,Potency,[6],inactive
same,Potency,[7],inactive
same,outcome,[8],inactive
same,Potency,[9],inactive
CCN(O)CC,outcome,[1],inactive
same,max response,[2],12.4%
same,Potency,[3],inactive
same,Potency,[4],inactive
same,Potency,[5],inactive
same,Potency,[6],inactive
same,Potency,[7],inactive
same,outcome,[8],inactive
same,Potency,[9],inactive
CC(C)NCC(O)COc1ccc(CCOCC2CC2)cc1 (centres undefined),Potency,[10],inactive
same,max response,[2],-6.16%
same,Potency,[4],inactive
same,Potency,[5],inactive
same,Potency,[6],inactive
same,Potency,[7],inactive
same,outcome,[8],inactive
same,Potency,[9],inactive
O=C1CCCCC1C1CCCCC1 (centres undefined),Potency,[10],inactive
same,max response,[2],11.8%
same,Potency,[4],inactive
same,Potency,[5],inactive
same,Potency,[6],inactive
same,Potency,[7],inactive
same,outcome,[8],inactive
same,Potency,[9],inactive
CCCCC(=O)O[C@]1(C(=O)CO)[C@H](C)C[C@H]2[C@@H]3CCC4=CC(=O)C=C[C@]4(C)[C@@]3(F)[C@@H](O)C[C@@]21C,outcome,[1],inactive
same,max response,[2],0.0182%
same,Potency,[3],inactive
same,Potency,[4],inactive
same,Potency,[5],inactive
same,Potency,[6],inactive
same,Potency,[7],inactive
same,outcome,[8],inactive
same,Potency,[9],inactive
Cc1cc2nc(N)sc2cc1C,Potency,[10],inactive
same,Potency,[3],inactive
same,Potency,[4],inactive
same,Potency,[5],inactive
same,Potency,[6],inactive
same,Potency,[7],inactive
same,outcome,[8],inactive
same,Potency,[9],inactive
O=C(O)[C@@H](O)[C@H](O)[C@H](O)[C@@H](O)C(=O)O,outcome,[1],inactive
same,Potency,[3],inactive
same,Potency,[4],inactive
same,Potency,[5],inactive
same,Potency,[6],inactive
same,Potency,[7],inactive
same,outcome,[8],inactive
same,Potency,[9],inactive
CNCCC(Oc1ccccc1OC)c1ccccc1 (centres undefined),outcome,[1],inactive
same,Potency,[3],inactive
same,Potency,[4],inactive
same,Potency,[5],inactive
same,Potency,[6],inactive
same,Potency,[7],inactive
same,outcome,[8],inactive
same,Potency,[9],inactive
CC(C)(C)C1CCCCC1=O (centres undefined),outcome,[1],inactive
same,max response,[2],10.3%
same,Potency,[4],inactive
same,Potency,[5],inactive
same,Potency,[6],inactive
same,Potency,[7],inactive
same,outcome,[8],inactive
same,Potency,[9],inactive
OCc1c2ccccc2cc2ccccc12,outcome,[1],inactive
same,Potency,[3],inactive
same,Potency,[4],inactive
same,Potency,[5],inactive
same,Potency,[6],inactive
same,Potency,[7],inactive
same,outcome,[8],inactive
same,Potency,[9],inactive
CCCCNc1ccc(C(=O)OCCN(CC)CC)cc1,outcome,[1],inactive
same,Potency,[4],inactive
same,Potency,[5],inactive
same,Potency,[6],inactive
same,Potency,[7],inactive
same,outcome,[8],inactive
same,Potency,[9],inactive
CC(C)NC[C@@H](O)COc1cccc2ccccc12,max response,[2],-27.3%
same,Potency,[3],inactive
same,Potency,[4],inactive
same,Potency,[5],inactive
same,Potency,[6],inactive
same,Potency,[7],inactive
same,outcome,[8],inactive
same,Potency,[9],inactive
CC(C)(CO)[C@@H](O)C(=O)NCCC(=O)O,outcome,[1],inactive
same,max response,[2],4.63%
same,Potency,[4],inactive
same,Potency,[5],inactive
same,Potency,[6],inactive
same,Potency,[7],inactive
same,outcome,[8],inactive
same,Potency,[9],inactive
Oc1ccccc1F,outcome,[1],inactive
same,max response,[2],16.1%
same,Potency,[4],inactive
same,Potency,[5],inactive
same,Potency,[6],inactive
same,Potency,[7],inactive
same,outcome,[8],inactive
same,Potency,[9],inactive
CCOc1ccc(NS(=O)(=O)c2ccc(N)cc2)nn1,outcome,[1],inactive
same,Potency,[4],inactive
same,Potency,[5],inactive
same,Potency,[6],inactive
same,Potency,[7],inactive
same,outcome,[8],inactive
same,Potency,[9],inactive
Cc1onc(-c2ccccc2)c1C(=O)Cl,max response,[2],5.64%
same,Potency,[3],inactive
same,Potency,[5],inactive
same,outcome,[8],inactive
same,Potency,[9],inactive
CN(C)C(=O)NC1(c2ccccc2)CCN(CCC[C@]2(c3ccc(Cl)c(Cl)c3)CCCN(C(=O)c3ccccc3)C2)CC1,"viability change, negative = cytotoxic",[1],-6.85% [at 15.8 µM]
same,activity change,[3],"4.75% [at 15.8 µM, stronger effect = higher value]"
same,cytotoxicity increase,[4],15.3% [at 15.8 µM]
same,"activity change, negative = cytotoxic",[5],-9.2% [at 15.8 µM]
same,cytotoxicity,[6],19.6% [at 15.8 µM]
same,"activity change, negative = cytotoxicity",[8],0.507% [at 15.8 µM]
same,cytotoxicity increase,[9],19.1% [at 15.8 µM]
Cc1c(-c2ccccc2)oc2c(C(=O)OCCN3CCCCC3)cccc2c1=O,outcome,[1],inactive
same,Potency,[3],inactive
same,Potency,[4],inactive
same,Potency,[5],inactive
same,Potency,[6],inactive
same,Potency,[7],inactive
same,outcome,[8],inactive
same,Potency,[9],inactive
O=C(O)C(=O)Cc1c[nH]c2ccccc12,Potency,[3],inactive
same,Potency,[4],inactive
same,Potency,[5],inactive
same,Potency,[6],inactive
same,Potency,[7],inactive
same,outcome,[8],inactive
same,Potency,[9],inactive
O=C1CCC(C2CCCCC2)CC1,outcome,[1],inactive
same,Potency,[3],43.6 µM (active)
same,Potency,[4],38.9 µM (active)
same,Potency,[5],inactive
same,Potency,[6],38.9 µM (active)
same,Potency,[7],38.9 µM (active)
same,outcome,[8],inactive
same,Potency,[9],43.6 µM (active)
CCN(CCCc1ccccc1)CCCc1ccccc1,outcome,[1],inactive
same,Potency,[3],inactive
same,Potency,[4],inactive
same,Potency,[5],inactive
same,Potency,[6],inactive
same,outcome,[8],inactive
same,Potency,[9],inactive
O=C1CCCCCCCCCCC(=O)OCCO1,outcome,[1],inactive
same,max response,[2],-13.7%
same,Potency,[4],inactive
same,Potency,[5],inactive
same,Potency,[6],21.9 µM (active)
same,Potency,[7],24.5 µM (active)
same,outcome,[8],inactive
same,Potency,[9],inactive
CCc1cc(Cl)c(OC)c(C(=O)NC[C@@H]2CCCN2CC)c1O,max response,[2],-13.1%
same,Potency,[3],inactive
same,Potency,[4],inactive
same,Potency,[5],inactive
same,Potency,[6],inactive
same,Potency,[7],inactive
same,outcome,[8],inactive
same,Potency,[9],inactive

# Reference: PubChem BioAssay (Tox21)
